Where “and” joins values, the source holds several entries; their conditions need not be identical. Equal values may be shown once. This is part of a sample that, as a whole, favours compounds with a hit. Of some 79,000 tested, about 15% had one in any assay. Some structures have more than one record in an assay (separate samples or runs), and their calls can disagree. Calls of active or inactive are those of the source. Cut-off read from the data, not from the text of the source: active = growth inhibition above about 70%; inactive = the rest.
Key:
[1] = NCI Yeast Anticancer Drug Screen. Data for the rad50 strain (AID 155);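 note: 0% = growth of vehicle-only cultures of the same strain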; conditions: S. cerevisiae rad50 strain growth inhibition, stronger effect = higher value
Outline: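 Compounds were tested on a yeast strain with an engineered DNA damage repair alteration; the reported value is growth inhibition normalised to vehicle treatment.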

[2] = NCI Yeast Anticancer Drug Screen. Data for the mec2-1 strain (AID 157); conditions: S. cerevisiae mec2-1 strain, stronger effect = higher value
Outline: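 Compounds were applied to mec2-1 yeast cells. Their growth was then compared with that of vehicle-treated cultures to give growth inhibition.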

[3] = NCI Yeast Anticancer Drug Screen. Data for the sgs1 mgt1 strain (AID 161);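 note: 0% = growth of cultures given vehicle only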; conditions: S. cerevisiae sgs1 mgt1 strain, stronger effect = higher value
Outline: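 Growth of a repair-deficient yeast mutant was monitored after compound treatment and expressed as inhibition relative to vehicle-treated cultures.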

[4] = NCI Yeast Anticancer Drug Screen. Data for the cln2 rad14 strain (AID 165);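 note: 0% = growth equal to vehicle treated cultures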; conditions: S. cerevisiae cln2 rad14 strain, stronger effect = higher value
Outline: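 Strain: cln2 rad14 yeast, altered in cell cycle control and DNA damage repair. Read-out: growth inhibition vs vehicle.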

[5] = NCI Yeast Anticancer Drug Screen. Data for the bub3 strain (AID 167); conditions: S. cerevisiae bub3 mutant strain, stronger effect = higher value
Outline: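 Growth of a checkpoint-deficient yeast mutant is measured after compound exposure. Values represent inhibition relative to vehicle.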

[6] = NCI Yeast Anticancer Drug Screen. Data for the mlh1 rad18 strain (AID 175); conditions: S. cerevisiae mlh1 rad18 strain growth inhibition, stronger effect = higher value
Outline: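 A repair-deficient yeast strain is exposed to test compound, and growth is scored relative to vehicle-treated controls.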

[7] = at 5.0 µM (retest, dose inferred, filed as 0.5)
[8] = at 50.0 µM (retest, dose inferred, filed as 5.0)

Measured: growth inhibition

O=[N+]([O-])c1ccc(Cl)c(C2CC(c3cccc4ccccc34)=Nc3ccccc3S2)c1 (stereo unspecified)
active: [2]; at 50.0 µM 83%
inactive: [1]; [7] 0% | [1]; [8] 0% | [1]; at 50.0 µM 31.1% | [2]; [7] 0% | [2]; [8] 2% | [3]; [7] 2% | [3]; [8] 12% | [3]; at 50.0 µM 30.6% | [4]; [7] -1% | [4]; [8] 0% | [4]; at 50.0 µM 43.2% | [5]; [7] 2% | [5]; [8] 7% | [5]; at 50.0 µM 35.2% | [6]; [7] -1% | [6]; [8] 6% | [6]; at 50.0 µM 58.3%

Nc1nc(=S)c2ncn(C3OC(CO)C(O)C3O)c2[nH]1 (stereo unspecified)
-11.9% (inactive) and 97.5% (active): [6]; at 50.0 µM
inactive: [1]; [8] 5% | [1]; at 50.0 µM 12.5% and 38.5% | [2]; [8] 6% | [3]; [7] 66% | [3]; [8] 26% | [3]; at 50.0 µM -3.7% and -8.45% | [4]; [7] 49% | [4]; [8] 9% | [5]; [8] 14% | [6]; [8] 52%
4.9% (inactive) and 96.8% (active): [4]; at 50.0 µM
-4.2% (inactive) and 98% (active): [5]; at 50.0 µM
active: [1]; [7] 79% | [2]; [7] 97% | [5]; [7] 99% | [6]; [7] 94%
0.4% (inactive) and 92.5% (active): [2]; at 50.0 µM

N#CNC1=NCOCN1
inactive: [1]; [7] -3% | [1]; [8] 6% | [1]; at 50.0 µM -1.6% and 21.8% | [2]; [7] 2% | [2]; [8] 10% | [2]; at 50.0 µM 22.4% and 1.35% | [3]; [7] 2% | [3]; [8] -9% | [3]; at 50.0 µM 13.8% and 8.55% | [4]; [7] 4% | [4]; [8] 11% | [4]; at 50.0 µM 13.3% and 18.8% | [5]; [7] -12% | [5]; [8] -3% | [5]; at 50.0 µM 10.1% and -8.85% | [6]; [7] 12% | [6]; [8] 9% | [6]; at 50.0 µM 64.4% and 18.4%

ClCCCN(CCCCl)c1ccc(C=Nc2cccc(Cl)c2)cc1
inactive: [1]; [7] 16% | [2]; [7] -4% | [2]; [8] 8% | [2]; at 50.0 µM -1.2% | [3]; [7] 24% | [4]; [7] 8% | [5]; [7] -4% | [5]; [8] -14% | [5]; at 50.0 µM -13% | [6]; [7] 17%
active: [1]; [8] 89% | [1]; at 50.0 µM 91.3% | [3]; [8] 90% | [3]; at 50.0 µM 92.8% | [4]; [8] 88% | [4]; at 50.0 µM 86.2% | [6]; [8] 89% | [6]; at 50.0 µM 78.5%

O=C(CC1(O)C(=O)Nc2ccccc21)c1ccc(Cl)c(Cl)c1 (stereo unspecified)
inactive: [1]; [7] -5% | [1]; [8] 26% | [2]; [7] -4% | [2]; [8] 29% | [2]; at 50.0 µM 39% | [3]; [7] 1% | [3]; [8] 41% | [4]; [7] -5% | [4]; [8] -12% | [5]; [7] -4% | [5]; [8] 31% | [6]; [7] -4% | [6]; [8] 31%
active: [1]; at 50.0 µM 84% | [3]; at 50.0 µM 73.4% | [4]; at 50.0 µM 72% | [5]; at 50.0 µM 77.2% | [6]; at 50.0 µM 88.3%

COC1C(O)C(C)OC(OC2C(Oc3cccc4c(O)c5c(=O)oc6ccc(C)c7c(=O)oc(c34)c5c67)OC(C)C3O[C@H](c4ccccc4)OC32)C1O (stereo partly specified)
active: [1]; [7] 82% | [1]; [8] 96% | [1]; at 50.0 µM 86.5% | [2]; [7] 70% | [2]; [8] 96% | [2]; at 50.0 µM 88.5% | [3]; [7] 73% | [3]; [8] 96% | [3]; at 50.0 µM 91% | [4]; [8] 96% | [4]; at 50.0 µM 88.3% | [5]; [7] 74% | [5]; [8] 95% | [5]; at 50.0 µM 89.6% | [6]; [7] 77% | [6]; [8] 93% | [6]; at 50.0 µM 77.3%
inactive: [4]; [7] 59%

OC1(C2C=CC=C2)c2ccccc2C=Cc2ccccc21
inactive: [1]; [7] 4% | [1]; [8] 51% | [2]; [7] 13% | [2]; [8] 48% | [2]; at 50.0 µM 10.7% | [3]; [7] 4% | [3]; [8] 54% | [4]; [7] -36% | [4]; at 50.0 µM 48.4% | [5]; [7] -14% | [5]; [8] -85% | [5]; at 50.0 µM 69.5% | [6]; [7] 9% | [6]; [8] 37%
active: [1]; at 50.0 µM 91% | [3]; at 50.0 µM 78.6% | [4]; [8] 70% | [6]; at 50.0 µM 89.6%

Reference: PubChem BioAssay (NCI)
